# Assay results published in ChEMBL document CHEMBL3988442, “University of Dundee, Small-Polar-MMV Screening Library” (2021).
# Out of some 48,000 compounds screened, about 13,000 (27%) showed an effect of 50% or more. The list shows a part of the results.
# System: Wolbachia pipientis
# Assay: Anti-Wolbachia Cell-Based Screen
# Format: functional
# Parameters: scale not given: in the data most compounds retested in dose-response had high values
# Settings: 5 µM
row,Structure (SMILES),Percent Effect
1,CC(C)(CO)Nc1ccc(-c2nc(-c3ccccc3F)no2)cn1,-13.37%
2,CCn1cc(CN(C)S(=O)(=O)c2ccc(Cl)cc2)cn1,-0.8604%
3,Cn1ccnc1CN1CCC2(COCCN(S(=O)(=O)C3CC3)C2)C1 (stereo not drawn),106.3%
4,Cc1ccccc1CN1CCC2(COCc3cnc(N(C)C)nc32)C1.O=C(O)C(F)(F)F (stereo not drawn),-3.264%
5,CN(Cc1csc(-c2cccs2)n1)C(=O)CCn1ccccc1=O,-2.021%
6,NC(=O)C1CCN(C(=O)CCCc2ccc(Cl)c(Cl)c2)CC1,-6.164%
7,CCN(C)C[C@@H]1CN(S(=O)(=O)c2cccc(C#N)c2)C[C@@H]1CO,-4.035%
8,Cc1nccn1CCN(C)c1nc(-c2ccc(Cl)cc2)nc2c1CNC2,-50.51%
9,c1ccc(CN2CCC3(CC2)Nc2ccccc2CO3)cc1,107.9%
10,COc1ccc2c(ccn2CCC(=O)Nc2ccc(C(N)=O)cc2)c1,111.4%
11,N#Cc1ccc(CN2CCCC(Cn3cncn3)C2)c(F)c1 (stereo not drawn),10.83%
12,CS(=O)(=O)NC1(CCc2ccc(NC(=O)C3CC3)nc2)CCCCC1,95.32%
13,CCc1c(C)nc2cc(C3CCN(Cc4cccc(F)c4)C3)nn2c1O (stereo not drawn),98.22%
14,CN(C)Cc1cnc(C2CCN(C(=O)c3ccc(F)cc3)C2)[nH]1 (stereo not drawn),127.5%
15,COCCn1cc2c(n1)C(CNCc1ccc(F)cc1)OCC2.O=C(O)C(F)(F)F.O=C(O)C(F)(F)F (stereo not drawn),10.33%
16,Cc1cc(C(F)(F)F)nc(CNC(=O)C2CCCCCN2C)n1 (stereo not drawn),-5.462%
17,Cc1cccc(CN2C[C@@H]3CN(C(=O)c4ccsc4)C[C@@H]3C2=O)c1,0.6245%
18,COc1cccc(CN2CCOC(Cn3nc(C)cc3C)C2)c1 (stereo not drawn),-2.903%
19,CC(C)c1ccc(C(=O)O)cc1S(=O)(=O)Nc1ccc(=O)n(C)c1,-9.9%
20,c1ncn(CC2CN(CC3CCCC3)CCO2)n1 (stereo not drawn),-0.8263%
21,CCC(=O)N1C[C@@H](C(=O)NC)[C@H](c2ccnc(N3CCCC3)n2)C1.Cl,103.8%
22,CCCc1cc(N2CCC(NCCc3ccc(O)cc3)CC2)nc(C)n1,19.96%
23,CC(=O)N1CCCN(CCCc2ccccc2)CC1,-14.81%
24,CN(C)C(=O)c1ccc(CNc2c(Cl)cccc2C#N)cc1,-8.933%
25,COc1ccccc1OCC(=O)NCC(O)(c1ccccc1)C1CC1 (stereo not drawn),-11.16%

row,Structure (SMILES),Percent Effect
1,CN(C)c1cccc(C(=O)N2CCc3ccc(=O)[nH]c3CC2)c1,-3.419%
2,CNc1nc(CNC(=O)Nc2ccc(OC(C)C)cc2F)cs1,6.813%
3,CC(C)N1[C@H](Cn2cncn2)C[C@@H]2CN(Cc3ccsc3)CC[C@@H]21.O=C(O)C(F)(F)F,4.812%
4,CCOc1ccc(CC(CNC(=O)c2ccc(C)o2)C(N)=O)cc1 (stereo not drawn),-14.58%
5,Cn1nc(COc2cncnc2)c2c1CCN(Cc1ccccn1)C2.O=C(O)C(F)(F)F,8.456%
6,Cc1cnn(CC2CCCCN2C(=O)c2ccc3c(c2)COC3)c1 (stereo not drawn),117.5%
7,COc1cc(-c2n[nH]c(CC#N)n2)cc(OC)c1OC,137.1%
8,O=C(C(CNCc1ccncc1)c1ccccc1)N1CCOCC1 (stereo not drawn),0.2839%
9,CCc1nccn1CCC(=O)N1CC(=O)N(c2ccccc2C)CC1C (stereo not drawn),-5.04%
10,CN(C)C(=O)COCc1cncc2c1CCN(Cc1cnn(C)c1)C2.O=C(O)C(F)(F)F.O=C(O)C(F)(F)F,-8.97%
11,O=c1cc(N2CCCC2)cnn1CCc1cccc(F)c1,9.222%
12,CN(Cc1ccccc1)C(=O)c1cc2c(c(S(N)(=O)=O)c1)CCC2,-0.2198%
13,CC(C)N1C[C@H](O)C[C@H]1c1nc(-c2ccc(OC(F)(F)F)cc2)no1,-2.832%
14,Cn1ccnc1CN1CCN(CC(O)c2ccc(F)c(F)c2)CC1 (stereo not drawn),-1.464%
15,CCOc1ccc(C(=O)N2CCCCC2Cn2nc(C)cc2C)cn1 (stereo not drawn),118.2%
16,CCOC1CCN(C(=O)c2c(Cl)c3ccccc3n2C)CC1,4.018%
17,O=C(O)C(F)(F)F.O=C1C[C@@H]2[C@H](CCN2Cc2ccco2)N1c1ccsc1,5.007%
18,CC1CCN(Cn2nc(-c3ccc(F)cc3)oc2=O)CC1,4.807%
19,Cc1cc2ncn(C[C@]3(O)CCCN4CCCC[C@@H]43)c2cc1C,111.8%
20,O=C1CO[C@H]2CN(C3CCOCC3)C[C@H]2N1Cc1ccc(F)cc1,15.12%
21,Cc1csc(CN(C)S(=O)(=O)c2ccc(C)c(N(C)C)c2)n1,11.95%
22,CN(C)CCN1CC[C@@H]2[C@@H]1CCN2C(=O)c1cccc(Cl)c1,-16.88%
23,COC(=O)C(c1cc(F)ccc1F)N(C)C(=O)c1csnn1 (stereo not drawn),3.05%
24,CCc1oc(C(=O)NC(C)Cc2cnccn2)cc1CN1CCCC1 (stereo not drawn),92.2%
25,OCCNc1cc(-c2ccccc2)ncn1,107.4%

row,Structure (SMILES),Percent Effect
1,CN1CCN([C@@H]2CN(C(=O)c3cc4ccc(F)cc4[nH]3)C[C@H]2O)CC1,68.22%
2,CCc1nc(C2CCCN2Cc2nccn2Cc2ccccc2)no1 (stereo not drawn),3.12%
3,N#Cc1cccc(N2CCCC3(C2)CN(c2ncc(F)cn2)CCO3)n1.O=C(O)C(F)(F)F (stereo not drawn),-18.06%
4,Cc1cncc(C(=O)N2CCCC(C(=O)CCc3ccccc3)C2)c1 (stereo not drawn),-18.81%
5,CC(C)c1nc2n(n1)CC(NCc1nc(-c3ccccn3)no1)CC2 (stereo not drawn),1.998%
6,FC(F)(F)c1[nH]nc2c1CN(Cc1ccccc1)CC2,-6.07%
7,CCOCCCn1c(NC(=O)c2cnc(C)s2)nc2ccccc21,27.94%
8,CCc1ncc2c(n1)CN(CC1CCCCO1)CC2 (stereo not drawn),-28.59%
9,CN(C)CCNC(=O)c1noc2c1CN(C(=O)N(C)C)CC2,9.564%
10,CSc1ccc(OCCN2CCNC(=O)C2C)cc1 (stereo not drawn),111.5%
11,Oc1ccc(Br)c(CNc2cccc(-c3nnc[nH]3)c2)c1,-21.72%
12,O=C(NCc1nnc2ccccn12)N1CCOC(c2cccs2)C1 (stereo not drawn),-3.405%
13,O=C(O)C(=O)O.c1cncc(-c2noc(C3CN(Cc4cccs4)C3)n2)c1,13.98%
14,CN1CCN(c2ccc(NCc3ccc([S+](C)[O-])cc3)cn2)CC1 (stereo not drawn),-11.28%
15,Cc1cc(C)c(C(=O)NC(CN2CCCC2)c2ccccc2)c(=O)[nH]1 (stereo not drawn),1.71%
16,CCOCCCNC(=O)CCSCc1csc(C)n1,4.852%
17,O=C1O[C@@H]2CN(c3cnccn3)C[C@@H]2N1CCCc1ccc(F)cc1,20.37%
18,COc1cccc(C(=O)N2CC[C@@H]3[C@H](CC2)N(C)CCS3(=O)=O)c1.O=C(O)C(F)(F)F,-1.721%
19,CC(C)CCC(=O)NCCc1ccn(-c2ccccc2)n1,127.8%
20,Cc1ncoc1C(=O)N1CCc2[nH]nc(-c3ccc4c(c3)OCO4)c2C1,-5.297%
21,Cc1nc(C2CCCN2Cc2cc(Cl)c3c(c2)OCCO3)no1 (stereo not drawn),-1.319%
22,CS(=O)(=O)N1C[C@H](NC(=O)c2ccno2)[C@@H]2OCCC[C@@H]21,97.34%
23,Fc1cccc(CNCC2OCCc3cn(CC4CCOCC4)nc32)c1.O=C(O)C(F)(F)F (stereo not drawn),-13.58%
24,CCN1CCCC1CN(CCN(C)C)S(=O)(=O)c1ccccc1C#N (stereo not drawn),-13.86%
25,Cc1ccoc1-c1nnc(CNCC2CCCN2c2cccnn2)o1 (stereo not drawn),10.61%

row,Structure (SMILES),Percent Effect
1,CS(=O)(=O)N1CCC(NC(=O)COc2ccccc2Cl)CC1,111.5%
2,CN(C)CCn1c2c(ccc1=O)CCN(Cc1ccncc1)CC2,102%
3,COCCN1CCCC2(CCN(C(=O)c3cnc(O)cn3)C2)C1=O (stereo not drawn),-81.96%
4,CCCN1CCC(Cc2noc(-c3cccnc3OC)n2)CC1,111%
5,Cc1cccc(CN2CCc3[nH]nc(C(=O)N(C)C)c3C2)n1.O=C(O)C(F)(F)F,-6.855%
6,CCn1nnnc1-c1cccc(NC(=O)CCn2cc(C)cn2)c1,2.601%
7,O=C(CN1CCc2c(ncn2C2CC2)C1)NC1CC1,-2.463%
8,COc1cc(NC(=O)c2nc3ccccc3n(C)c2=O)cc(OC)c1,112.5%
9,COc1cccc(CCC2CCCN(C(=O)c3ccc(=O)n(C)n3)C2)c1 (stereo not drawn),-50.16%
10,CN1CC(=O)N(c2cccc(F)c2)CC12CCN(S(=O)(=O)C1CC1)C2.O=C(O)C(F)(F)F (stereo not drawn),-1.497%
11,Cc1ccc(-c2ccnc(N(C)CC3CCCO3)n2)c(C)n1 (stereo not drawn),111.2%
12,COc1ccc(C2=CCN(C(=O)C3CCC3)CC2)cc1,121.8%
13,CCCNC(=O)c1cc2c(nc1O)CCC(C)C2 (stereo not drawn),4.186%
14,CC(=O)NCCCC(=O)NC1(c2ccc(Cl)c(Cl)c2)CC1,-4.491%
15,Cc1nc(CNC(=O)[C@@H]2CCCN2C(=O)OC(C)(C)C)cs1,-12.19%
16,CN(C)c1ncccc1CNC(=O)N(Cc1ccccc1F)C1CC1,8.051%
17,CCS(=O)(=O)N(C)C1CCN(C(=O)c2cccc(Cl)c2)CC1,-7.301%
18,FC(F)(F)c1cc(NCCCn2cccn2)nc(-c2cccnc2)n1,19.81%
19,Cc1cnc(C(=O)N2CC[C@H]3C[C@@H](c4nc(C)cs4)O[C@@H]3C2)cn1,-16.87%
20,O=C(c1cc(C2CC2)[nH]n1)N1CCN(Cc2ccc(Cl)cc2)CC1,91.65%
21,CCc1noc(C)c1C(=O)NCc1c(C)nn(CCOC)c1C,-2.688%
22,c1cnn(C2CN(CCCOc3ccc4c(c3)OCO4)C2)c1,-8.072%
23,COCC1CN(Cc2c(C)noc2C)Cc2cn(C)nc21 (stereo not drawn),8.994%
